The nature of experiment [1]: Cell Viability - LYMP2-015 (AID 971; active means well fitted curve in the direction sought with a large enough effect; an effect the other way counts as inactive or inconclusive;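 further: 0% = DMSO only and full effect = 92 µM tetraoctylammonium bromide; nearly all actives have a fitted effect of over 55% in size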). The essentials:
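AC50 values reflect Hill-model fits of ATP-based luminescence (CellTiter-Glo) from a human lymphoblastoid line, 2500 cells/well, treated 24 hr at 37 C.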

In experiment [2] the target is Estrogen receptor (Homo sapiens) (UniProt P03372). The experiment in a line: qHTS assay for small molecule agonists of estrogen receptor alpha signaling (AID 588514).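 Further: 0% = vehicle only and 100% = reference agonist; nearly all actives have a fitted effect of over 70% in size.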 The method in brief:
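Fluorescence from CCF4 cleavage reports ER-alpha-driven beta-lactamase expression in HEK 293 cells treated 18 hrs at 37 C. Data normalized to 17-beta-estradiol (20 nM) and DMSO, fitted to Hill equation.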
Background: Quantitative high-throughput screening tests each substance at several concentrations.

Experiment [3] deals with Glucocorticoid receptor (Homo sapiens) (UniProt P04150). The experiment in a line: qHTS assay for small molecule agonists of glucocorticoid receptor signaling (AID 588532; active means well fitted curve in the direction sought with a large enough effect in the signal ratio, with a control signal flat; the % refers to the signal ratio;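 further: 100% = dexamethasone at 0.1 µM and 0% = DMSO only wells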). The following applies: HeLa MMTV-bla, beta-lactamase ratio, agonist, 18 h; stronger effect = higher value; percent of dexamethasone control, DMSO zero. The essentials:
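Titration series, up to 92 uM, applied to GRE-bla HeLa cells for 18 h at 37 C. Detection by CCF4 FRET substrate after 2 h at RT.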

The target is the same in experiment [4]. The experiment is described as follows: qHTS assay for small molecule antagonists of glucocorticoid receptor signaling (AID 588533; active means well fitted inhibition curve with a large enough effect in the signal ratio, with a control signal flat, not every such curve was filed as active; the % refers to the signal ratio;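 further: cells stimulated with 2 nM dexamethasone as agonist; on the % scale 0 is the no-effect control and ±100 the full control effect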). The essentials:
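Antagonist-mode qHTS: compound titrations added to GRE-bla HeLa cells, then dexamethasone 2 nM final; 18 h, 37 C. CCF4 FRET fluorescence normalized to dexamethasone and DMSO; IC50 from Hill fit.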

The target of experiment [5] is Peroxisome proliferator-activated receptor gamma (Homo sapiens) (UniProt P37231). The experiment is described as follows: qHTS assay for small molecule antagonists of peroxisome proliferator-activated receptor gamma signaling (AID 588537; active means well fitted inhibition curve with a large enough effect in the signal ratio, with a control signal flat, not every such curve was filed as active; the % refers to the signal ratio;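 further: reporter cells co-stimulated with 50 nM rosiglitazone agonist during compound treatment; % of control where 0% means no effect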). The essentials:
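HEK293 cells, PPAR-gamma-UAS-bla, 3000/well. Pre-incubation 6-6.5 h, 37 C. Compound titration with rosiglitazone 50 nM final, 16 h. CCF4 dye, 2 h RT, dual-emission fluorescence.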

Experiment [6] has as its target Vitamin D3 receptor (Homo sapiens) (UniProt P11473). The experiment is described as follows: qHTS assay for small molecule antagonists of vitamin D receptor signaling (AID 588541).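 Further: receptor activated by calcitriol during compound treatment; series mostly up to about 77 µM; on the % scale 0 is the no-effect control and ±100 the full control effect.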 The essentials:
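VDR-UAS-bla HEK293T cells (2000/well, 2% charcoal-stripped FBS) were treated with titrated compounds plus 1-alpha,25-dihydroxyvitamin D3 (50 nM or 3 nM final) for 16 h at 37 C. CCF4 beta-lactamase fluorescence was read; Hill fits gave IC50.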

Experiment [7] has the same target. The experiment is described as follows: qHTS assay for small molecule agonists of vitamin D receptor signaling (AID 588543).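 Further: 0% = DMSO basal and 100% = reference agonist control.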 The method in brief: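 Reporter cells (HEK293T, VDR-UAS-bla) were seeded in medium with 2% charcoal-stripped serum and incubated 5 h, then compounds in concentration series were added for 16 h at 37 °C. Stimulation was scaled between DMSO basal and 50 nM 1α,25-dihydroxyvitamin D3.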

The nature of experiment [8]: qHTS assay for small molecule agonists of the antioxidant response element (ARE) signaling pathway (AID 651741; active means well fitted activation curve with a large enough effect in the signal ratio; the % refers to the signal ratio; further: % of control where 0% means no effect). The essentials: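 Beta-lactamase reporter expression driven by the antioxidant response element in HepG2 cells was detected by fluorescence with LiveBLAzer B/G FRET substrate (2 h, room temperature) following 16 h compound treatment at 37 C.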
Experiment [9] concerns the target Nuclear receptor ROR-gamma (Homo sapiens) (UniProt P51449). The experiment in a line: qHTS assay for small molecule antagonists of the retinoid-related orphan receptor gamma (ROR-gamma) signaling pathway (AID 651802; active means well fitted curve in the direction sought with a large enough effect; an effect the other way counts as inactive or inconclusive;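 further: CHO cells with doxycycline-induced ROR-gamma expression; luciferase reporter luminescence driven by ROR response element; series mostly up to about 92 µM; on the % scale 0 is the no-effect control and ±100 the full control effect; nearly all actives have a fitted effect of over 60% in size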). The essentials:
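Doxycycline-induced reporter activity in engineered CHO cells (TET-inducible ROR, RORE-LUC) was measured by luminescence after 16hr compound exposure at 37C.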

Experiment [10] is described as follows: Cellular Toxicity (caspase-3) NIH 3T3 (AID 666; active means well fitted curve in the direction sought with a large enough effect; an effect the other way counts as inactive or inconclusive;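 further: caspase signal read after 16 h compound exposure; 0% = DMSO basal and 100% = 100 µM tamoxifen stimulation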). The method in brief: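 Activity: caspase-3/7 induction, NIH 3T3 cells, 16 hr treatment at 37°C, luminescent Caspase-Glo detection; AC50 via Hill equation.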
A short description of experiment [11]: Cell Viability - LYMP2-021 (AID 974; active means well fitted curve in the direction sought with a large enough effect; an effect the other way counts as inactive or inconclusive;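 further: compound exposure lasts 24 hours at 37 °C; on the % scale 0 is the no-effect control and ±100 the full control effect; nearly all actives have a fitted effect of over 55% in size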). The essentials: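 In qHTS format, compounds are tested against 2500 lymphoblastoid cells per well for 24 h; viable cell number is inferred from ATP-driven luciferase light, and Hill-equation fitting yields AC50 values.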
Experiment [12] can be described thus: Cell Viability - LYMP1-002 - Assay at 40 hr (AID 994; active means well fitted curve in the direction sought with a large enough effect; an effect the other way counts as inactive or inconclusive;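 further: 0% = DMSO only and full inhibition = 92 µM tetraoctylammonium bromide; nearly all actives have a fitted effect of over 60% in size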). The essentials:
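Concentration-dependent ATP loss after 40 hr treatment at 37 C defined toxicity; AC50 values were obtained by fitting the standard Hill equation.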

For experiment [13], the target named is Bile acid receptor (Homo sapiens) (UniProt Q96RI1). The experiment in a line: qHTS assay for small molecule antagonists of farnesoid X receptor signaling (AID 588526). Further: on the % scale 0 is the no-effect control and ±100 the full control effect. The method in brief: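 Concentration-response titrations were fitted to the Hill equation for half-maximal inhibition and maximal response, with data normalised to 50 uM chenodeoxycholic acid and DMSO control wells. Cells: FXR-UAS-bla HEK293T, dialyzed FBS.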
Chain of Bile acid receptor (Homo sapiens) (Q96RI1 whole entry, looked up): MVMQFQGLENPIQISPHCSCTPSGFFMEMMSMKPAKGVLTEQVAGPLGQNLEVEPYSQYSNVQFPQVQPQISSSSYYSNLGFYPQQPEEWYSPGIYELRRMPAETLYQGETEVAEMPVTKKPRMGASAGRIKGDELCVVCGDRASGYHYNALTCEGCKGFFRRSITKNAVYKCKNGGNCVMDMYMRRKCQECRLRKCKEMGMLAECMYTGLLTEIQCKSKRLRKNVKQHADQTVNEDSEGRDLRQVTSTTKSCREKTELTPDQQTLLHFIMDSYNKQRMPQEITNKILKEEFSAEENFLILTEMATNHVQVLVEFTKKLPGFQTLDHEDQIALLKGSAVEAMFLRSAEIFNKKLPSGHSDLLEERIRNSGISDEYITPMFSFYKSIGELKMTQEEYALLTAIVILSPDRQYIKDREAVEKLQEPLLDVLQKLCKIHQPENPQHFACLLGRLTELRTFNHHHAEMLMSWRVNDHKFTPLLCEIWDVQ

The nature of experiment [14]: qHTS assay for small molecule activators of the nuclear factor-kappa B (NF-kB) signaling pathway (AID 651749; active means well fitted activation curve with a large enough effect in the signal ratio; the % refers to the signal ratio; further: series mostly up to about 77 µM; % of control where 0% means no effect). The conditions noted are these: NF-kB-bla ME-180 cells, beta-lactamase FRET ratio, 16 h; stronger effect = higher value. The method in brief:
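Beta-lactamase reporter expression, controlled by NF-kB response elements in ME-180 cells, was quantified fluorometrically via FRET disruption; cells at 2,000/well had been incubated with 23 nL test compound for 16 hr.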

A short description of experiment [15]: qHTS assay for cell viability of the p53RE-bla HCT-116 cell line (AID 743292; active means well fitted curve in the direction sought with a large enough effect; an effect the other way counts as inactive or inconclusive; further: on the % scale 0 is the no-effect control and ±100 the full control effect; nearly all actives have a fitted effect of over 55% in size). The essentials:
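Readout: CellTiter-Glo luminescence after 30 min RT. Treatment: compounds in DMSO, 16 h, 37 C. Cells: CellSensor p53RE-bla HCT-116, 4,000/well, preincubated 5 h.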

Experiment [16] is described as follows: qHTS assay for small molecule antagonists of peroxisome proliferator-activated receptor delta signaling (AID 588535; active means well fitted inhibition curve with a large enough effect in the signal ratio, with a control signal flat, not every such curve was filed as active; the % refers to the signal ratio;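 on max response: cells co-treated with a PPAR-delta agonist as stimulator during compound exposure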). The conditions noted are these: HEK293T PPARd-UAS-bla, beta-lactamase FRET ratio, 18 h; 460 nm channel. The essentials: (§1)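 Compounds tested in titration on PPAR-delta-UAS-bla HEK293T cells grown in charcoal/dextran-stripped serum (2%); beta-lactamase activity read via CCF4 emission at 460 and 530 nm.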

Experiment [17] has as its target Peroxisome proliferator-activated receptor delta (Homo sapiens) (UniProt Q03181). The experiment is described as above. The essentials: as §1
The target in experiment [18] is Retinoic acid receptor RXR-alpha (Homo sapiens) (UniProt P19793). The experiment is described as follows: qHTS assay for small molecule antagonists of retinoid X receptor alpha signaling (AID 588546; active means well fitted inhibition curve with a large enough effect in the signal ratio, with a control signal flat, not every such curve was filed as active; the % refers to the signal ratio;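 further: cells stimulated with 9-cis-retinoic acid as agonist; on the % scale 0 is the no-effect control and ±100 the full control effect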). The following applies: HEK293T RXRa-UAS-bla, beta-lactamase ratio, antagonist mode. The method in brief:
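Beta-lactamase reporter inhibition, read as CCF4 fluorescence ratio (ex 405, em 460/530 nm) after 2 h at RT. HEK293T UAS-bla cells, 2500/well, were stimulated with 9-cis-RA at 500 or 100 nM final alongside test compound for 18 h at 37 C.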

Experiment [19] can be described thus: Cell Viability - SH-SY5Y (AID 544; active means well fitted curve in the direction sought with a large enough effect; an effect the other way counts as inactive or inconclusive;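 further: cells exposed to compound for 40 hours; 0% = DMSO alone and -100% = 100 µM tamoxifen; nearly all actives have a fitted effect of over 55% in size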). The method in brief: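 Quantitative HTS in SH-SY5Y neuroblastoma cells, 40 hr treatment at 37 °C, ATP content by luciferase luminescence; AC50 from Hill fits.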
The nature of experiment [20]: qHTS assay to identify small molecules that stimulate interleukin-8 (IL-8) secretion (AID 651758; active means well fitted activation curve with a large enough effect in the signal ratio; the % refers to the signal ratio; further: 0% is about no effect). The method in brief: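 Quantitative HTS in THP-1 monocytic cells at 2000 cells per well, with 16 hrs compound incubation at 37 C. IL-8 in the medium was then quantified by HTRF immunoassay, read after 1-3 hrs at room temperature.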

SMILES strings stand for the structures. Several values for one entry are separate records, joined by “and”; a condition that tells them apart may be missing. Identical values can stand only once. Records with an inconclusive call do not appear. Activity calls are given as the source filed them. Unless noted, the call rests on the fitted dose curve.

Chain of Nuclear receptor ROR-gamma (Homo sapiens) (P51449 whole entry, looked up): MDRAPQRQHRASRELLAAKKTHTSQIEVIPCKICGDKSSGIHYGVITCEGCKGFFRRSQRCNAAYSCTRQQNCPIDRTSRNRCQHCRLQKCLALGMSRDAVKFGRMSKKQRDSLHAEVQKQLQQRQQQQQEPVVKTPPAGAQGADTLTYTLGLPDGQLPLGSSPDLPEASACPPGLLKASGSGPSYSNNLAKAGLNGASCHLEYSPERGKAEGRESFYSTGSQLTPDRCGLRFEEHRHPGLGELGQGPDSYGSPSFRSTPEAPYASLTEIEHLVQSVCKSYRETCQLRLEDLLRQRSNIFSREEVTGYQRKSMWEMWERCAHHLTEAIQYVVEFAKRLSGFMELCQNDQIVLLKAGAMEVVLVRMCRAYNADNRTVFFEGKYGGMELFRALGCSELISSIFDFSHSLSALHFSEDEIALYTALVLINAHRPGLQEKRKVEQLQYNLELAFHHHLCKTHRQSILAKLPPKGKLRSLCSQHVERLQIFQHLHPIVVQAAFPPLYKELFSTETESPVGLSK
Chain of Glucocorticoid receptor (Homo sapiens) (P04150 whole entry, looked up): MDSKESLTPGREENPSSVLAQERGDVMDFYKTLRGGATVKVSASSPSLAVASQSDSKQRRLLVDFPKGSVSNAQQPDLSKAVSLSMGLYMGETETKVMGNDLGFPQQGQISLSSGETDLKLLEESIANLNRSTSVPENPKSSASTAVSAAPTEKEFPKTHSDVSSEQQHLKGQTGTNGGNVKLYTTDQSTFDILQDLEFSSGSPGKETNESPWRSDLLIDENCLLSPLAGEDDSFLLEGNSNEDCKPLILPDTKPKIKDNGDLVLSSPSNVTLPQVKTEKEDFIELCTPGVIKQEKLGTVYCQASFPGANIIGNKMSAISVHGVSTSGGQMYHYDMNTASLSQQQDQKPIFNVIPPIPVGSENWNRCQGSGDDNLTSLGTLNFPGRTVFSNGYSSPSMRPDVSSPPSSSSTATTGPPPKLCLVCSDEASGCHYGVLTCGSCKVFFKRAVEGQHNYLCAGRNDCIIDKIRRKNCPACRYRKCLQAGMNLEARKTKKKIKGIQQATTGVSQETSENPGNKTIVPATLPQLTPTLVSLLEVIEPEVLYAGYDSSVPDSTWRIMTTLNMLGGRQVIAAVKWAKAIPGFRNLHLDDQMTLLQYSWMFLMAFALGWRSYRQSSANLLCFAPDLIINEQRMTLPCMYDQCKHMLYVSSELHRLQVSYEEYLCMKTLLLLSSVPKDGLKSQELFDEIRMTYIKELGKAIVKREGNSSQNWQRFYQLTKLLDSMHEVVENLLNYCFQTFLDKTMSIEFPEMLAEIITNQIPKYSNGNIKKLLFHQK
Chain of Peroxisome proliferator-activated receptor gamma (Homo sapiens) (P37231 whole entry, looked up): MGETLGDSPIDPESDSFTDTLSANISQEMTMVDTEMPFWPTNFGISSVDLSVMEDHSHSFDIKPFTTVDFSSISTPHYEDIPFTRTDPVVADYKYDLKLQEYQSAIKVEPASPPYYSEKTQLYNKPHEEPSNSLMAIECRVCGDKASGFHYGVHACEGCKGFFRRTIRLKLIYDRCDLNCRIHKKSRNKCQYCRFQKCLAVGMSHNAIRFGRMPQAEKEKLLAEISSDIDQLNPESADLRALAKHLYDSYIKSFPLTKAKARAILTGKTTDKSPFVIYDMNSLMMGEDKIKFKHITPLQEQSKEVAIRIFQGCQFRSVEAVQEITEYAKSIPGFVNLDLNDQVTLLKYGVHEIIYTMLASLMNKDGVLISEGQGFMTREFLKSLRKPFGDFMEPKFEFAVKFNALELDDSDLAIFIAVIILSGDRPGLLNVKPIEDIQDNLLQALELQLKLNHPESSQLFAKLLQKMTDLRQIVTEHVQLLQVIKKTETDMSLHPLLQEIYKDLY
Chain of Peroxisome proliferator-activated receptor delta (Homo sapiens) (Q03181 whole entry, looked up): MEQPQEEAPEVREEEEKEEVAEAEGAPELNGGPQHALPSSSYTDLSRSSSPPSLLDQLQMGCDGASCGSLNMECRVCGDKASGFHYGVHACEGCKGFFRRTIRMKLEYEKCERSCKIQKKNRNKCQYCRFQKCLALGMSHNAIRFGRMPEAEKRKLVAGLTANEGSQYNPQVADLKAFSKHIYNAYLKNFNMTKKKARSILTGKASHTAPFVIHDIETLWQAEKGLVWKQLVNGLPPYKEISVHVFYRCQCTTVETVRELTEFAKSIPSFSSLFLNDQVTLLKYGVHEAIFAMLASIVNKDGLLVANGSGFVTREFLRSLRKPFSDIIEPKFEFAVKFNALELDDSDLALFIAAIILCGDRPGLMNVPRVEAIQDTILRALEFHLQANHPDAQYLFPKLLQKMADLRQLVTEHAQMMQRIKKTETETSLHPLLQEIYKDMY
Chain of Vitamin D3 receptor (Homo sapiens) (P11473 whole entry, looked up): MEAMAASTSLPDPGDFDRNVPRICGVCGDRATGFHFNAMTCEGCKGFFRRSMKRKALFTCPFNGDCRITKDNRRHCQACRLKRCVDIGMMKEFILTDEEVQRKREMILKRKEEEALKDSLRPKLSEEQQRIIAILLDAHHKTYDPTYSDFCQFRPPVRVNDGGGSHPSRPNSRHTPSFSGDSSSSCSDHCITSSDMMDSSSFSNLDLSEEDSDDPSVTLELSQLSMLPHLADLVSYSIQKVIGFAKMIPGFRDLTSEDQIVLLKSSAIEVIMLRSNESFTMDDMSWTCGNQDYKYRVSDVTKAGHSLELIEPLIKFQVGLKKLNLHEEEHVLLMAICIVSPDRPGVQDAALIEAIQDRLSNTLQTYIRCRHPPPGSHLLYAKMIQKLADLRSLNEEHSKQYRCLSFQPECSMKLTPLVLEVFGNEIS
Chain of Estrogen receptor (Homo sapiens) (P03372 whole entry, looked up): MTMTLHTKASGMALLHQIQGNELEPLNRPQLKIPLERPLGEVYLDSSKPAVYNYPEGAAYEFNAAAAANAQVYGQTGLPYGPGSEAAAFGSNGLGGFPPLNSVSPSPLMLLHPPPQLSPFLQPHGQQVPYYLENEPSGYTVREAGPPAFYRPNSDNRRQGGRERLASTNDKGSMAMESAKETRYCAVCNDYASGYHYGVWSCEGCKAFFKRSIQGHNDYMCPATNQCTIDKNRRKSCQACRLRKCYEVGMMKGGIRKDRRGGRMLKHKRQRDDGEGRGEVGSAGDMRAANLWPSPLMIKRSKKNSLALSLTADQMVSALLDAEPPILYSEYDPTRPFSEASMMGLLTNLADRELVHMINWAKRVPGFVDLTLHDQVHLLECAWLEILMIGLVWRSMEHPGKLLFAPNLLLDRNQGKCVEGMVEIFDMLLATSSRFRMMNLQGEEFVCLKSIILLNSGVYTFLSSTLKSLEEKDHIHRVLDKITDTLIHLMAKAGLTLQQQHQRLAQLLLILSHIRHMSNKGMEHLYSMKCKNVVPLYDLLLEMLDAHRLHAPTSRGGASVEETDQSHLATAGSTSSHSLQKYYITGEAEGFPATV
Chain of Retinoic acid receptor RXR-alpha (Homo sapiens) (P19793 whole entry, looked up): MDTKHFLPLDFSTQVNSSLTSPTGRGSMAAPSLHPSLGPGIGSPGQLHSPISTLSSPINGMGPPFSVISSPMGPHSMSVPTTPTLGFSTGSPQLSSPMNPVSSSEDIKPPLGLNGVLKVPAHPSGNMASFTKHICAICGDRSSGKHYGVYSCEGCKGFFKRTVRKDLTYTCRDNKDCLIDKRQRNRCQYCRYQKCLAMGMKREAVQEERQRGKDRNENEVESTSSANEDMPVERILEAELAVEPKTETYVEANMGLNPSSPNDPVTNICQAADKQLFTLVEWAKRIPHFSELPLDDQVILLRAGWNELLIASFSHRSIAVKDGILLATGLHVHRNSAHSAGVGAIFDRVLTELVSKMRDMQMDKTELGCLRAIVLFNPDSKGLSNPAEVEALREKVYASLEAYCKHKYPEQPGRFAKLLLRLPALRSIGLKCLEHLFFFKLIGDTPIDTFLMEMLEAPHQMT

Consider `CCCN(CCC)C(=O)SCC`, for which the Potency result in [1], in [2], in experiment [4], in experiment [8] and in experiment [9] was “inactive” throughout. For the same molecule, in experiment [3], the activation was 1.32% (inactive) and 12.8% (inactive). Further, the result in [5], in [6] and in experiment [7] was inactive.

For the molecule `Nc1ccc(S(=O)(=O)O)cc1`, the outcome in [10], in experiment [13], in experiment [6] and in experiment [7] was inactive. The Potency entry in experiment [1], in experiment [11], in experiment [12], in experiment [2], in experiment [8] and in [15] was “inactive” each time. Also, in experiment [14], the activation was -0.239% (inactive) and 0.0399% (inactive).

Consider `CCO[Si](CCCN)(OCC)OCC`, for which the Potency entry in experiment [1], in experiment [11], in experiment [2], in experiment [4], in [17] and in experiment [8] was “inactive” each time. For the same molecule, the Potency entry in experiment [9] was “inactive”. In addition, the molecule was called inactive in experiment [13], in experiment [5], in experiment [6] and in experiment [7]. Moreover, the activation in experiment [3] is 5.03% (inactive) and 9.33% (inactive); in experiment [14] it was -0.737% (inactive) and -1.24% (inactive). Besides, in experiment [16], the max response was 6.45% and -7.95%.

With `COCC(=O)O`, the Potency result in experiment [1], in [11], in [12], in experiment [2], in [4] and in [17] was “inactive” each time. Besides, the Potency result in experiment [8], in experiment [9] and in [15] was “inactive” each time. Moreover, the activation in [3] was 1.9% (inactive) and -4.38% (inactive); in experiment [14], 0.0746% (inactive) and -0.444% (inactive). The max response in experiment [16] is 5.18% and 13.7%. Besides, the call in [5], in experiment [6] and in experiment [7] was inactive.

On to `CC1(C)S[C@@H]2[C@H](NC(=O)COc3ccccc3)C(=O)N2[C@H]1C(=O)O`, for which the activation in [3] was 10.3% (inactive); in experiment [14], -1.54% (inactive). Also, in [16], the max response turned out to be 39.2%. Moreover, the Potency entry in experiment [17] was “inactive”. For the same molecule, the molecule was classed as inactive in experiment [5], in [6] and in experiment [7].

Take `Cc1ccc([N+](=O)[O-])cc1N`: the Potency entry in [1], in experiment [11], in [12], in [2], in [17] and in [9] was “inactive” each time. Besides, the call in experiment [13], in [5], in experiment [6] and in experiment [7] was inactive. Besides, the max response is 18.4% and -6.91% in experiment [16]; -2.87% (inactive) and -11.4% (inactive) in experiment [18].

Regarding `COC(=O)c1ccc(C=O)cc1`, the Potency entry in [1], in experiment [2], in experiment [4], in [17], in experiment [8] and in experiment [9] was “inactive” in each case. Moreover, the result in [13], in experiment [5], in experiment [6] and in experiment [7] was inactive. Besides, the activation was 8.1% (inactive) and -8.49% (inactive) in experiment [3]; -1.54% (inactive) in experiment [14]. In addition, the max response was 6.11% and 19.8% in experiment [16]; 21.2% (inactive) and -1.21% (inactive) in [18].

With `Nc1ccc(Cl)cc1Cl`, the Potency result in experiment [19], in [2], in experiment [4], in [17] and in [9] was “inactive” in each case. Moreover, the call in experiment [13] and in experiment [5] was inactive. The activation in experiment [3] is -1.05% (inactive) and -10.1% (inactive); in experiment [14] it was 0.288% (inactive) and 1.41% (inactive). Also, the max response is 65.7% and 18% in experiment [16]; -0.389% (inactive) and -0.876% (inactive) in [18].

Consider `O=[N+]([O-])c1cccc(Cl)c1Cl`, for which the Potency result in [2], in experiment [4], in [17], in experiment [8], in experiment [20] and in experiment [9] was “inactive” throughout. Besides, the Potency entry in experiment [15] was “inactive”. In addition, the outcome in [13], in [5], in [6] and in [7] was inactive. For the same molecule, the activation in experiment [3] was 3.57% (inactive) and 3.5% (inactive). For the same molecule, the max response in experiment [16] was -5.68% and -3.79%.

For the molecule `CC(=O)OC/C=C(\C)CCC=C(C)C`, the Potency entry in experiment [12], in [2], in [4], in [17], in [9] and in experiment [15] was “inactive” each time. In [3], the activation is 3.31% (inactive) and -2.94% (inactive). Also, in [16], the max response is -10.2% and 0.451%. For the same molecule, the outcome in [5] was inactive.

Turning to `Clc1cc(Cl)c(Cl)c(Cl)c1Cl`, the Potency entry in experiment [11], in experiment [12], in experiment [2], in experiment [4], in experiment [8] and in experiment [20] was “inactive” each time. In addition, the Potency result in experiment [9] was “inactive”. In addition, the activation in [3] was -4.89% (inactive) and 1.1% (inactive). The molecule was called inactive in experiment [6] and in [7].

These data come from PubChem BioAssay (NCATS).
